# Reference: PMC5540273 (PLoS ONE, 2017)
# “And” between values parts separate entries of the source, which are not always exact repeats. Equal entries are not always repeated. Where two headings read alike, the source gives them in different places.
# Assays:
# ERN1 = conditions: concentration: 1 μM, replicates: in singlicate, n = 1
# FAK = test system: T1, FAK; conditions: concentration: 1 μM, replicates: in singlicate; n = 1
# T1 construct: gene PTK2
# FER = conditions: concentration: 1 μM, replicates: in singlicate, n = 1
# FES = conditions: concentration: 1 μM, replicates: in singlicate, n = 1
# FGFR1 = conditions: concentration: 1 μM, replicates: in singlicate, n = 1
# FGFR2 = conditions: concentration: 1 μM, replicates: in singlicate; n = 1
# FGFR3 = conditions: concentration: 1 μM, replicates: in singlicate, n = 1
# FGFR4 = conditions: concentration: 1 μM, replicates: in singlicate, n = 1
# FGR = conditions: concentration: 1 μM, replicates: in singlicate, n = 1
# FLT1 = conditions: concentration: 1 μM, replicates: in singlicate, n = 1
# FLT3-autoinhibited = conditions: concentration: 1 μM, replicates: in singlicate; n = 1
# FLT3 = conditions: concentration: 1 μM, replicates: in singlicate, n = 1
# FLT4 = conditions: concentration: 1 μM, replicates: in singlicate, n = 1
# FRK = conditions: concentration: 1 μM, replicates: in singlicate, n = 1
# FYN = conditions: concentration: 1 μM, replicates: in singlicate, n = 1
# GAK = conditions: concentration: 1 μM, replicates: in singlicate, n = 1
# GCN2(Kin.Dom.2,S808G) = test system: T2, GCN2(Kin.Dom.2,S808G); conditions: concentration: 1 μM, replicates: in singlicate, n = 1
# T2 construct: gene EIF2AK4
# GRK1 = conditions: concentration: 1 μM, replicates: in singlicate; n = 1
# GRK2 = test system: T3, GRK2; conditions: concentration: 1 μM, replicates: in singlicate, n = 1
# T3 construct: gene ADRBK1
# GRK3 = test system: T4, GRK3; conditions: concentration: 1 μM, replicates: in singlicate, n = 1
# T4 construct: gene ADRBK2
# 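Also: KINOMEscan kinase panel screen.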
smiles,measurement,setting,value
Fc1ccc(-c2ncn(CCCN3CCOCC3)c2-c2ccccn2)cc1 [SB-211742],%Inh,ERN1,0%
same,%Inh,FAK,29%
same,%Inh,FER,0%
same,%Inh,FES,10%
same,%Inh,FGFR1,0%
same,%Inh,FGFR2,0%
same,%Inh,FGFR3,0%
same,%Inh,FGFR4,0%
same,%Inh,FGR,27%
same,%Inh,FLT1,23%
same,%Inh,FLT3-autoinhibited,0%
same,%Inh,FLT3,20%
same,%Inh,FLT4,0%
same,%Inh,FRK,6%
same,%Inh,FYN,0%
same,%Inh,GAK,6%
same,%Inh,"GCN2(Kin.Dom.2,S808G)",0%
same,%Inh,GRK1,0%
same,%Inh,GRK2,2%
same,%Inh,GRK3,0%
CC(C)(CN)c1nc(-c2ccc(Cl)c(O)c2)c(-c2ccncc2)[nH]1.O=C(O)C(F)(F)F [SB-477794],%Inh,ERN1; 1 µM,1% and 22%
same,%Inh,FAK,0%
same,%Inh,FER; 1 µM,12% and 31%
same,%Inh,FES; 1 µM,0% and 22%
same,%Inh,FGFR1; 1 µM,24% and 54%
same,%Inh,FGFR2,0%
same,%Inh,FGFR3; 1 µM,8% and 33%
same,%Inh,FGFR4; 1 µM,18% and 0%
same,%Inh,FGR; 1 µM,95.3% and 94.8%
same,%Inh,FLT1; 1 µM,82% and 80%
same,%Inh,FLT3-autoinhibited,0%
same,%Inh,FLT3; 1 µM,0% and 29%
same,%Inh,FLT4; 1 µM,78% and 74%
same,%Inh,FRK; 1 µM,99.5% and 99.1%
same,%Inh,FYN; 1 µM,97.3% and 96.8%
same,%Inh,GAK; 1 µM,71% and 56%
same,%Inh,"GCN2(Kin.Dom.2,S808G); 1 µM",14% and 0%
same,%Inh,GRK1,0%
same,%Inh,GRK2; 1 µM,0% and 26%
same,%Inh,GRK3; 1 µM,65% and 0%
COc1cc2c(cc1OCCN1CCN(C)CC1)ncc1c3ccc(C#N)cc3[nH]c21,%Inh,ERN1,0%
same,%Inh,FAK,27%
same,%Inh,FER,3%
same,%Inh,FES,0%
same,%Inh,FGFR1,0%
same,%Inh,FGFR2,7%
same,%Inh,FGFR3,0%
same,%Inh,FGFR4,22%
same,%Inh,FGR,0%
same,%Inh,FLT1,14%
same,%Inh,FLT3-autoinhibited,97.4%
same,%Inh,FLT3,98.6%
same,%Inh,FLT4,0%
same,%Inh,FRK,2%
same,%Inh,FYN,25%
same,%Inh,GAK,99.6%
same,%Inh,"GCN2(Kin.Dom.2,S808G)",90.8%
same,%Inh,GRK1,32%
same,%Inh,GRK2,0%
same,%Inh,GRK3,0%
NCC(NC(=O)c1cc(-c2cn[nH]c2)c(-c2ccnc3[nH]ccc23)s1)c1ccccc1.O=C(O)C(F)(F)F.O=C(O)C(F)(F)F (stereo not shown) [GSK1325775],%Inh,ERN1,29%
same,%Inh,FAK,57%
same,%Inh,FER,0%
same,%Inh,FES,0%
same,%Inh,FGFR1,20%
same,%Inh,FGFR2,0%
same,%Inh,FGFR3,0%
same,%Inh,FGFR4,0%
same,%Inh,FGR,0%
same,%Inh,FLT1,0%
same,%Inh,FLT3-autoinhibited,21%
same,%Inh,FLT3,69%
same,%Inh,FLT4,14%
same,%Inh,FRK,0%
same,%Inh,FYN,25%
same,%Inh,GAK,91.9%
same,%Inh,"GCN2(Kin.Dom.2,S808G)",99.1%
same,%Inh,GRK1,35%
same,%Inh,GRK2,70%
same,%Inh,GRK3,76%
Nc1nc(-c2ccc3c(N)n[nH]c3c2)cc(N2CCCC2)n1 [GSK2227430],%Inh,ERN1,0%
same,%Inh,FAK,0%
same,%Inh,FER,0%
same,%Inh,FES,1%
same,%Inh,FGFR1,0%
same,%Inh,FGFR2,38%
same,%Inh,FGFR3,0%
same,%Inh,FGFR4,0%
same,%Inh,FGR,20%
same,%Inh,FLT1,14%
same,%Inh,FLT3-autoinhibited,0%
same,%Inh,FLT3,0%
same,%Inh,FLT4,0%
same,%Inh,FRK,0%
same,%Inh,FYN,0%
same,%Inh,GAK,0%
same,%Inh,"GCN2(Kin.Dom.2,S808G)",0%
same,%Inh,GRK1,0%
same,%Inh,GRK2,0%
same,%Inh,GRK3,0%
